Experimental data reported in PubChem BioAssay (NCATS).
Inconclusive results are not listed. A call without a number means that no potency is given here. The source made the active and inactive calls. The call rests on the fitted dose curve; in most records, active means well fitted inhibition curve with a large enough effect; inconclusive means small, poorly fitted or top-dose-only effect; inactive means flat fitted curve, though single readings scatter.

Tested on: MCC-13
Assay: qHTS assay to identify novel small-molecules to repurpose for Merkel cell carcinoma treatment (AID 1296009); further: nearly all actives have a fitted effect of over 60% in size
Conditions: MCC and control cell lines, CellTiter-Glo viability, 72 h; series mostly up to 46 µM
Summary of the method: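 Viability readout: ATP luminescence (CellTiter-Glo) after 72 hr drug exposure at 37 degree celsius. Dose-response format was 8 points for NPC and 11 points for MIPE; data normalized to in-plate controls.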
Potency means the concentration at half of the fitted maximal effect.

| SMILES | Potency |
| --- | --- |
| Cn1cc(-c2ccc3ncc(Cc4ccc5ncccc5c4)n3n2)cn1 | inactive |
| CN1CCc2c(c3ccccc3n2Cc2ccc(C(=O)NO)cc2)C1 | inactive |
| CCc1nc(-c2cccc(C)c2)c(-c2ccnc(NC(=O)c3ccccc3)c2)s1 | inactive |
| CCN(CC)CCNC(=O)c1c(C)[nH]c(C=C2C(=O)Nc3ccc(F)cc32)c1C | 42.9 µM (active) |
| CCOc1cc2ncc(C#N)c(Nc3ccc(OCc4ccccn4)c(Cl)c3)c2cc1NC(=O)C=CCN(C)C | inactive |
| Nc1nc(N)c2nc(-c3cccc(O)c3)c(-c3cccc(O)c3)nc2n1 | inactive |
| Cc1cnc(Nc2ccc(CN3CCOCC3)cc2)nc1Nc1cccc(S(=O)(=O)NC(C)(C)C)c1 | 13.2 µM (active) |
| CCN(CC)CCCCNc1ncc2c(n1)N(C)C(=O)N(c1c(Cl)c(OC)cc(OC)c1Cl)C2 | inactive |
| COc1ccc(S(=O)(=O)Nc2cccnc2Nc2ccc(O)cc2)cc1 | 3.72 µM (active) |
| CC(C(C)N1CC(=O)NC(=O)C1)N1CC(=O)NC(=O)C1 (stereo not given) | inactive |
| Cc1ccc(-n2[nH]c(C)c(N=Nc3cccc(-c4cccc(C(=O)O)c4)c3O)c2=O)cc1C | inactive |
| COc1cccc2c1C(=O)c1c(O)c3c(c(O)c1C2=O)C[C@@](O)(C(=O)CO)C[C@H]3O[C@H]1C[C@H](N)[C@H](O)[C@H](C)O1 | 2.64 µM (active) |
| C[C@@H](Cc1cc2c(c(C(N)=O)c1)N(CCCO)CC2)NCCOc1ccccc1OCC(F)(F)F | inactive |
| CCOC(=O)[C@@H](N)Cc1ccc(-c2cc(O[C@H](c3ccc(Cl)cc3-n3ccc(C)n3)C(F)(F)F)nc(N)n2)cc1 | inactive |
| CC(C)c1cc(C(C)C)c(CC(=O)NS(=O)(=O)Oc2c(C(C)C)cccc2C(C)C)c(C(C)C)c1 | inactive |
